Results from PubChem BioAssay AID1259349 (Broad Institute, 2017).
Several values for one entry are separate records, joined by “and”; a condition that tells them apart may be missing. Identical values can stand only once. About 1,100 (6.5%) of roughly 17,000 compounds were called active.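 Rule for the calls: active = z-score of -3 or lower, meaning strong loss of probe binding signal; inactive = the rest.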 Only a selection was taken, and actives are over-represented in it overall. More than one record can exist for a structure, and the calls need not agree.

target: Insulin-degrading enzyme (Homo sapiens) (UniProt P14735); assay: exo-site inhibitors of human IDE, primary screen, biochemical, fluorescence anisotropy, probe displacement (AID 1259349); details: purified IDE, FL-6b probe fluorescence polarization; at 20 µM; stronger effect = lower value;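 note: His-tagged human IDE residues 42-1019 made in E. coli with 30 nM FL-6b probe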
Sequence (P14735 42-1019 limits assumed): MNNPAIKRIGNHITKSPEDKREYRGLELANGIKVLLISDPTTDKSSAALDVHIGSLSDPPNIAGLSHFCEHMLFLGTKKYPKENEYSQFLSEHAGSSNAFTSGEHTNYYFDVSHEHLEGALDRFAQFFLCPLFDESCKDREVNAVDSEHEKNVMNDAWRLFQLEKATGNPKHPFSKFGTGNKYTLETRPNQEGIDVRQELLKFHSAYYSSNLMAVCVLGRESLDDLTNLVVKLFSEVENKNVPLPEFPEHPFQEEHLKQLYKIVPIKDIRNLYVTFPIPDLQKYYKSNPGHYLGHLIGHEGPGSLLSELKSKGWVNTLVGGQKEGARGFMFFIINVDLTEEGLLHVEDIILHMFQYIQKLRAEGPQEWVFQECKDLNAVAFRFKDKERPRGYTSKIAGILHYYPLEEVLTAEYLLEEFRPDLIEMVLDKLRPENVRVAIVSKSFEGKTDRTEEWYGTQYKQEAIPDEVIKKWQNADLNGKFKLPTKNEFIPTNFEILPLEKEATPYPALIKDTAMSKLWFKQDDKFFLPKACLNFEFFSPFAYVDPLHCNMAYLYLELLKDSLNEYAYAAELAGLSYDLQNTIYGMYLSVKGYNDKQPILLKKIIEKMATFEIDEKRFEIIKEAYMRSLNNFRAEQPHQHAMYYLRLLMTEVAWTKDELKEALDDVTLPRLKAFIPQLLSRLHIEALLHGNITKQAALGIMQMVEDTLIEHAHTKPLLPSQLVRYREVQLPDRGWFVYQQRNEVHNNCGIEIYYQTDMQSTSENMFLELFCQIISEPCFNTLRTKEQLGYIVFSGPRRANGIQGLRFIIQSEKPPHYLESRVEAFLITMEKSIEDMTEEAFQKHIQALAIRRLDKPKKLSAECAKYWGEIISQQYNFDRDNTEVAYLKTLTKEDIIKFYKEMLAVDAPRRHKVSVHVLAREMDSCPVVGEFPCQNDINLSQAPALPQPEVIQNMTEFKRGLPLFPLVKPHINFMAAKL

Row | Compound | z-score
1 | COc1ccc(NC(=O)N2CC(=O)N3[C@H](CO)[C@@H](c4ccc(-c5ccc(C)cc5)cc4)[C@H]3C2)cc1 | -0.113 (inactive)
2 | CCCC#Cc1ccc([C@H]2[C@@H](CO)N3CCCCN(S(=O)(=O)CC)C[C@H]23)cc1 | 3.29 (inactive)
3 | COc1ccc(C#Cc2ccc([C@@H]3[C@@H](CO)N4C(=O)CN(C(=O)c5ccc(F)cc5)C[C@@H]34)cc2)cc1 | 0.452 (inactive)
4 | N#C[C@@H]1[C@@H](c2ccc(-c3ccccc3F)cc2)[C@@H](CO)N1C(=O)c1ccccn1 | -6.83 (active)
5 | CN(C)C(=O)c1cccc(-c2ccc([C@H]3[C@H](CO)N4C(=O)CN(C(=O)Cc5ccccc5)C[C@@H]34)cc2)c1 | 3.83 (inactive)
6 | CNC[C@H]1OCCCC[C@@H](C)Oc2ccc(NS(=O)(=O)c3ccc(F)cc3)cc2C(=O)N([C@H](C)CO)C[C@H]1C | 0.482 (inactive)
7 | O=C(C[C@H]1CC[C@@H]2NC[C@H](O)COC[C@H]2O1)NCCN1CCCCC1 | -0.195 (inactive)
8 | C[C@@H]1CN([C@H](C)CO)C(=O)CCCn2cc(nn2)CO[C@@H]1CN(C)C(=O)Nc1ccc2c(c1)OCO2 | -0.664 (inactive)
9 | COc1cccc(S(=O)(=O)N2[C@@H]3CNC[C@H]2C3c2ccc(-c3ccccc3OC)cc2)c1 (some centres not stated) | -0.496 (inactive) and -4.13 (active)
10 | Cn1cnc(S(=O)(=O)N2CCCCN3[C@@H](CO)[C@@H](c4ccc(C#CC5CCCC5)cc4)[C@@H]3C2)c1 | 1.81 (inactive)
11 | C[C@@H]1COCc2cn(nn2)CC[C@H](C)C(=O)N1 | 0.508 (inactive)
12 | Cc1cccc(-c2ccc([C@H]3[C@H](CO)N4CCCCN(S(=O)(=O)c5cn(C)cn5)C[C@@H]34)cc2)c1 | -4.09 (active)
13 | COCC(=O)N1CC2(C1)CN(Cc1ccccc1F)[C@@H](CO)c1[nH]c3cc(OC)ccc3c12 | -1.64 (inactive)
14 | COc1ccccc1NC(=O)N1CC(=O)N2[C@H](C1)[C@H](c1ccc(C#Cc3ccccc3)cc1)[C@@H]2CO | -3.53 (active)
15 | CO[C@@H]1CN(C)C(=O)c2ccc(NS(=O)(=O)c3c(C)noc3C)cc2OC[C@H](C)NC[C@@H]1C | 1.77 (inactive)
16 | COc1cccc(S(=O)(=O)Nc2ccc3c(c2)[C@@H]2C[C@@H](CC(=O)NC4CCCCC4)O[C@H](CO)[C@@H]2O3)c1 | -0.362 (inactive)
17 | N#C[C@H]1[C@@H](c2ccc(-c3ccccc3F)cc2)[C@H](CO)N1C(=O)c1ccccn1 | -3.67 (active)
18 | COCC(=O)N1CC(=O)N2[C@@H](CO)[C@@H](c3ccc(C#CC(C)C)cc3)[C@@H]2C1 | 1.03 (inactive)
19 | N#Cc1cccc(-c2ccc3c(c2)[C@H]2[C@H](CCN2Cc2ccc4c(c2)OCO4)[C@@H](CO)N3)c1 | 1.22 (inactive)
20 | COc1cccc(S(=O)(=O)Nc2ccc3c(c2)[C@@H]2C[C@H](CC(=O)NC4CCCCC4)O[C@H](CO)[C@@H]2O3)c1 | 0.0301 (inactive)
21 | C[C@H]1CN([C@@H](C)CO)C(=O)CCCn2nncc2CO[C@H]1CN(C)S(=O)(=O)c1ccccc1C#N | -0.585 (inactive)
22 | CN(C)C(=O)c1cccc(-c2ccc(C3[C@H]4CNC[C@@H]3N4C(=O)Nc3ccccc3F)cc2)c1 (some centres not stated) | 1.08 (inactive) and 3.82 (inactive)
23 | O=C(CN1CCOCC1)N1C[C@@H]2N[C@H](C1)C2c1ccc(-c2ccncc2)cc1 (some centres not stated) | 0.193 (inactive)

Row | Compound | z-score
24 | COc1cccc(NC(=O)N2[C@@H]3CNC[C@H]2C3c2ccc(-c3ccncc3)cc2)c1 (some centres not stated) | 0.421 (inactive) and 0.471 (inactive)
25 | CC(C)CC#Cc1ccc([C@H]2[C@H]3CN(C(=O)CN4CCOCC4)CC(=O)N3[C@H]2CO)cc1 | 4.32 (inactive)
26 | O=C(C1CCC1)N1CC(=O)N2[C@@H](CO)[C@@H](c3ccc(C#Cc4cccc(F)c4)cc3)[C@@H]2C1 | -4.35 (active)
27 | C/C=C/c1ccc([C@@H]2[C@@H](CO)N3C(=O)CN(C(=O)Nc4cccc(OC)c4)C[C@@H]23)cc1 | 0.379 (inactive)
28 | Cc1ccc(-c2ccc([C@H]3[C@H](CO)N4C(=O)CN(S(=O)(=O)c5cccc(F)c5)C[C@@H]34)cc2)cc1 | 1.91 (inactive)
29 | CCCNC(=O)N1[C@@H]2Cn3c(ccc(-c4ccc(OC)cc4)c3=O)[C@H]1[C@@H](C(=O)NC1CCC1)[C@@H]2CO | -0.305 (inactive)
30 | CC(C)C#Cc1ccc([C@H]2[C@H](CO)N3CCCCN(C(=O)NC(C)C)C[C@@H]23)cc1 | 0.103 (inactive)
31 | CCS(=O)(=O)NCC[C@H]1CC[C@@H](NC(=O)Nc2cc(Cl)cc(Cl)c2)[C@@H](CO)O1 | 2.83 (inactive)
32 | O=C(CN1CCOCC1)N1CCCCN2[C@@H](CO)[C@H](c3ccc(-c4ccccc4)cc3)[C@@H]2C1 | -0.926 (inactive)
33 | COc1ccccc1C#Cc1ccc([C@@H]2[C@@H](CO)N(C(=O)C3CC3)[C@H]2C#N)cc1 | -8.33 (active)
34 | CN(C)C(=O)c1ccc(-c2ccc([C@H]3[C@H](CO)N4CCCCN(S(C)(=O)=O)C[C@@H]34)cc2)cc1 | 4.37 (inactive)
35 | Cc1ccccc1-c1ccc([C@H]2[C@H](CO)N3C(=O)CN(C(=O)c4cccnc4)C[C@@H]23)cc1 | -12.4 (active)
36 | Cn1cnc(S(=O)(=O)N2C[C@@H]3N[C@H](C2)C3c2ccc(-c3ccccc3F)cc2)c1 (some centres not stated) | 0.547 (inactive) and 0.421 (inactive)
37 | CC(C)CC#Cc1ccc([C@H]2[C@@H](CO)N3C(=O)CN(C(=O)CN4CCOCC4)C[C@H]23)cc1 | 2.46 (inactive)
38 | N#C[C@H]1[C@H](c2ccc(C#Cc3ccc(F)cc3)cc2)[C@@H](CO)N1C(=O)C1CCCC1 | 6.39 (inactive)
39 | C[C@@H]1CCCCO[C@H](CN(C)S(=O)(=O)c2cn(C)cn2)[C@H](C)CN([C@H](C)CO)C(=O)c2cc(N(C)C)ccc2O1 | -0.253 (inactive)
40 | O=C(c1ccccn1)N1CC2(C1)[C@@H](c1ccccc1)[C@@H](CO)N2C(=O)C1CCCCC1 | -4.56 (active)
41 | O=S(=O)(c1ccccc1)N1CCCCN2[C@H](C1)[C@H](c1ccc(-c3ccccc3)cc1)[C@@H]2CO | 2.36 (inactive)
42 | Cc1noc(C)c1S(=O)(=O)Nc1ccc2c(c1)C(=O)N([C@@H](C)CO)C[C@@H](C)[C@H](CN(C)C(=O)Nc1cccc3ccccc13)OCCCC[C@H](C)O2 | 0.278 (inactive)
43 | O=C(CN1CCOCC1)N1CCCCN2[C@H](CO)[C@H](c3ccc(-c4ccccc4)cc3)[C@@H]2C1 | -0.341 (inactive)
44 | COc1ccc2c3c(n(C)c2c1)[C@@H](CO)N(Cc1ccccc1F)CC31CCN(C(=O)C2CCOCC2)CC1 | -2.72 (inactive)
45 | N#C[C@H]1N[C@H](CO)[C@@H]1c1ccc(C#Cc2ccccc2F)cc1 | 0.0442 (inactive)
46 | COCCNC(=O)C[C@H]1CC[C@@H]2[C@H](COc3ccc(NC(=O)Nc4cccc(F)c4)cc3C(=O)N2C)O1 | -0.769 (inactive)

Row | Compound | z-score
47 | O=C(c1cccc(F)c1)N1CCCCN2[C@H](CO)[C@H](c3ccc(-c4ccncc4)cc3)[C@H]2C1 | 0.501 (inactive)
48 | N#C[C@@H]1[C@@H](c2ccc(-c3ccccc3)cc2)[C@@H](CO)N1C(=O)Cc1ccccc1 | 1.8 (inactive)
49 | O=C(Nc1cccc(F)c1)N1CC(=O)N2[C@H](C1)[C@H](c1ccc(-c3ccccc3F)cc1)[C@@H]2CO | 0.741 (inactive)
50 | COc1cccc(C#Cc2ccc([C@H]3[C@@H](CO)N(C(=O)c4ccccn4)[C@H]3C#N)cc2)c1 | 0.995 (inactive)
51 | CCN(C[C@H]1[C@H](c2ccc(-c3ccccc3)cc2)[C@H](CO)N1CC1CC1)C(C)=O | 2.55 (inactive)
52 | CC(=O)N1[C@@H](CO)[C@@H](c2ccccc2)[C@@H]1CN(C)C(=O)CN1CCOCC1 | 0.517 (inactive)
53 | CN(C)CC#Cc1ccc([C@H]2[C@H](CO)N3CCCCN(CC4CC4)C[C@@H]23)cc1 | 3 (inactive)
54 | COc1cccc(-c2ccc(C3[C@H]4CNC[C@@H]3N4C(=O)Nc3ccc(F)cc3)cc2)c1 (some centres not stated) | -0.759 (inactive) and -1.81 (inactive)
55 | COc1cccc(-c2ccc([C@@H]3[C@H]4CN(C(=O)c5cccnc5)CC(=O)N4[C@H]3CO)cc2)c1 | -6.37 (active)
56 | CN(C)C(=O)c1ccc(-c2ccc([C@@H]3[C@H](C#N)N(C(=O)C4CC4)[C@H]3CO)cc2)cc1 | -0.273 (inactive)
57 | Cc1cccc(-c2ccc(C3[C@H]4CNC[C@@H]3N4S(=O)(=O)c3ccccc3F)cc2)c1 (some centres not stated) | 5.33 (inactive) and 3.85 (inactive)
58 | CCC(=O)N1CCCCN2[C@H](C1)[C@@H](c1ccc(-c3ccc(F)cc3)cc1)[C@@H]2CO | 1.91 (inactive)
59 | OC[C@H]1[C@H](c2ccc(-c3cccc(F)c3)cc2)[C@@H]2CN(Cc3cncnc3)CCCCN12 | 0.665 (inactive)
60 | C[C@@H]1CN([C@H](C)CO)C(=O)c2cc(NC(=O)Cc3ccccc3)ccc2O[C@@H](C)CCCCO[C@@H]1CN(C)Cc1ccncc1 | -1.57 (inactive)
61 | O=C(C1CCCC1)N1[C@@H](CO)[C@@H](c2ccccc2)C12CN(Cc1ccc(F)cc1)C2 | 1.26 (inactive)
62 | COc1cccc(C#Cc2ccc([C@@H]3[C@H]4CN(C(=O)Cc5ccccc5)CC(=O)N4[C@H]3CO)cc2)c1 | -0.17 (inactive)
63 | Cc1ccccc1-c1ccc([C@H]2[C@@H](CO)N3C(=O)CN(C(=O)c4cccnc4)C[C@@H]23)cc1 | -8.42 (active)
64 | Cc1ccccc1-c1ccc([C@H]2[C@@H](CO)N3C(=O)CN(C(=O)c4ccncc4)C[C@@H]23)cc1 | -3.52 (active)
65 | N#C[C@@H]1N[C@@H](CO)[C@@H]1c1ccc(C#Cc2ccccc2F)cc1 | -3.8 (active)
66 | CO[C@H]1CN(C)C(=O)c2cc(NC(=O)C3CC3)ccc2OC[C@@H](C)N(Cc2cc(F)ccc2F)C[C@H]1C | -1.43 (inactive)
67 | OC[C@@H]1[C@@H](c2ccc(C#CC3(O)CCCC3)cc2)[C@@H]2CN(Cc3cncnc3)CCCCN12 | 0.144 (inactive)
